# The supplement of paper PMC10981050
# Where “and” joins values, the source holds several entries; their conditions need not be identical. Equal values may be shown once.
# Legend:
# Assay in all cases: cell viability relative to vehicle control; higher = less cytotoxic
# Conditions in all cases: 10 µM
# K562 = system: K562
# Summary of the method: (§1)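 Screening covered the Selleck bioactive, kinase and epigenetic probe libraries, less identity-inconsistent compounds, on CRISPR-edited mutant clones and isogenic wild-type clones of four leukaemia lines. Cells, at 2000 per well in 50 µL medium, received a single 10 µM acoustically dispensed dose. After 48 h the supernatant was removed and CellTiter-Glo luminescence was read. Viability was analysed in Genedata Screener as percent of the on-plate vehicle control.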
# MARIMO = system: MARIMO
# Summary of the method: as §1
# MOLM14 = system: MOLM14
# Summary of the method: as §1
# OCI-AML2 = system: OCI-AML2
# Summary of the method: as §1
SMILES,cell viability (K562; SRSF2 genotype: SRSF2 wt/wt),cell viability (MARIMO; SRSF2 genotype: SRSF2 P95H/wt),cell viability (MARIMO; SRSF2 genotype: SRSF2 wt/wt),cell viability (MOLM14; SRSF2 genotype: SRSF2 P95H/wt),cell viability (MOLM14; SRSF2 genotype: SRSF2 wt/wt),cell viability (OCI-AML2; SRSF2 genotype: P95H/wt),cell viability (OCI-AML2; SRSF2 genotype: wt/wt),cell viability (K562; SRSF2 genotype: SRSF2 P95H/wt)
O=C1NC(=O)[C@@H](c2cn3c4c(cccc24)CCC3)[C@@H]1c1c[nH]c2ccccc12 [ARQ 197 (Tivantinib)],37%,6.87%,9.91%,17.9%,4.13%,12.1%,15.4%,
O=C1O[C@H]2[C@@H]3OC(=O)c4cc(O)c(O)c(O)c4-c4c(cc(O)c(O)c4O)C(=O)OC[C@H]2O[C@@H](OC(=O)c2cc(O)c(O)c(O)c2)[C@@H]3OC(=O)c2cc(O)c(O)c3c2[C@@H]2C1=CC(=O)[C@](O)(O3)C2(O)O [Geraniin],103%,97.3%,86%,106%,97.7%,96.1%,92.1%,94.9% and 95.9%
CN1[C@@H]2CC[C@H]1C[C@@H](OC(=O)c1c[nH]c3ccccc13)C2 [Tropisetron],97.1%,87.4%,89%,105%,104%,91.8%,98.3%,92.1% and 89.1%
COc1ccc(F)c(F)c1C(=O)c1cnc(NC2CCN(S(C)(=O)=O)CC2)nc1N,54.3%,11.3%,12.1%,1.28%,0.27%,3.74%,15.6%,
O=C(O)CC(O)(CC(=O)OCc1ccc(O[C@@H]2O[C@H](CO)[C@@H](O)[C@H](O)[C@H]2O)cc1)C(=O)OCc1ccc(O[C@@H]2O[C@H](CO)[C@@H](O)[C@H](O)[C@H]2O)cc1 (stereo not given in full) [Parishin B],109%,103%,98.4%,113%,105%,99.6%,100%,106% and 105%
Nc1nc(N)c2nc(-c3ccccc3)c(N)nc2n1 [Triamterene],33%,98.2%,101%,93.7%,101%,101%,101%,
CCC(C)C1OC2(CCC1C)CC1CC(CC=C(C)C(OC3CC(OC)C(OC4CC(OC)C(O)C(C)O4)C(C)O3)C(C)C=CC=C3COC4C(O)C(C)=CC(C(=O)O1)C34O)O2 (stereo not given) [Ivermectin],26.9%,25.9%,22.9%,21.3%,18.4%,4.65%,7.41%,24.6% and 35%
Oc1ccc2c(c1)OCO2 [Sesamol],83.8%,76.8%,88.2%,86.5%,88%,92%,92.1%,96.7% and 82%
C=CC(=O)N1CCC[C@@H](n2nc(-c3ccc(Oc4ccccc4)cc3)c3c(N)ncnc32)C1,42.9%,70.9%,89.1%,16.5%,17.8%,44.3%,53.1%,35.9% and 57.5%
C[C@@H]1CCN(C(=O)CC#N)C[C@@H]1N(C)c1ncnc2[nH]ccc12,99.6% and 112%,97.6% and 104%,99.8% and 112%,85.3% and 95.7%,104%,96.5% and 99.1%,93.8% and 101%,
"C=C1C2CCC3C2C(C)(C)CCCC13C (single isomer, unassigned; (+)) [(+)-Longifolene]",110%,96.6%,107%,103%,106%,103%,115%,105% and 104%
Cc1cc(N2C[C@@H](C)N[C@@H](C)C2)ncc1-c1ccc(-c2nc3c(ccn3C)c(=O)[nH]2)cc1,59%,79.6%,76.4%,0.95%,1.53%,5.67%,3.85%,
CC1(C)O[C@@H]2[C@@H](CO[C@@]3(COS(N)(=O)=O)OC(C)(C)O[C@@H]23)O1 [Topiramate],99.3%,104%,106%,107%,105%,104%,113%,99.1% and 107%
C[C@]12CC[C@@H]3c4ccc(O)cc4CC[C@H]3[C@@H]1C[C@@H](O)[C@@H]2O [Estriol],87.9%,86.4%,99.5%,101%,99.9%,91%,101%,104% and 92.3%
C[C@H](CSC(=O)c1ccccc1)C(=O)N1C[C@@H](Sc2ccccc2)C[C@H]1C(=O)O [Zofenopril calcium],106%,104%,96.9%,98.3%,108%,116%,121%,106% and 100%
CCn1cc(C(=O)O)c(=O)c2c(N)c(F)c(NC3CCCCC3)cc21,80.6%,94.2%,125%,106%,117%,120%,136%,
CN1CCN(C2CCN(C(=O)Nc3cc(Oc4ccc(NC(=O)C5(C(=O)Nc6ccc(F)cc6)CC5)c(F)c4)ccn3)CC2)CC1 [Golvatinib (E7050)],10.1%,61.6%,58.9%,4.27%,8.67%,7.56%,18.6%,5.46% and 7.13%
C=CC(=O)Nc1ccc(CN2C(=O)N(c3cc(OC)cc(OC)c3)Cc3cnc(Nc4ccc(N5CCN(C)CC5)cc4)nc32)cc1,77.8%,81.2%,78.8%,37.9%,40.1%,25.8%,34.5%,66.2% and 73.3%

SMILES,cell viability (K562; SRSF2 genotype: SRSF2 wt/wt),cell viability (MARIMO; SRSF2 genotype: SRSF2 P95H/wt),cell viability (MARIMO; SRSF2 genotype: SRSF2 wt/wt),cell viability (MOLM14; SRSF2 genotype: SRSF2 P95H/wt),cell viability (MOLM14; SRSF2 genotype: SRSF2 wt/wt),cell viability (OCI-AML2; SRSF2 genotype: P95H/wt),cell viability (OCI-AML2; SRSF2 genotype: wt/wt),cell viability (K562; SRSF2 genotype: SRSF2 P95H/wt)
Cn1cc(-c2ccc(F)c(C(F)(F)F)c2)nc1C1CCN(c2ncnc3[nH]ncc23)CC1,86% and 80.8%,88.3% and 83.6%,96.6% and 99.4%,92.3% and 80.4%,95.3% and 97.3%,85.9% and 77.1%,92.6% and 79.5%,
Cn1cc(-c2ccc3ncc(Cc4ccc5ncccc5c4)n3n2)cn1,98%,102%,101%,87.7%,101%,72.5%,79.3%,108% and 96.6%
CCn1c(-c2nonc2N)nc2c(C#CC(C)(C)O)ncc(OC[C@H]3CCCNC3)c21,79.5%,73%,72.3%,59.2%,47.1%,53.9%,57.1%,87.1% and 95.7%
O=C(Nc1nc2cccc(-c3ccc(CN4CCS(=O)(=O)CC4)cc3)n2n1)C1CC1,84.5%,71.2%,73%,48.1%,45.3%,20.1%,41.7%,89.3% and 94.9%
O=C(O[C@@H]1O[C@@H]2COC(=O)c3cc(O)c(O)c(O)c3-c3c(cc(O)c(O)c3O)C(=O)O[C@H]([C@H]1O)[C@@H]2O)c1cc(O)c(O)c(O)c1 [Corilagin],81.5%,86.9%,81.3%,86.4%,82.2%,103%,96.2%,
O=C(O)c1ccc(Nc2ncc3c(n2)-c2ccc(Cl)cc2C(c2c(F)cccc2F)=NC3)cc1,68.1%,80.4%,88.1%,51.4%,35.4%,41.3%,38.8%,66.5% and 78.8%
CC(=O)OCc1ccccc1 [Benzyl acetate],100%,96.5%,105%,97%,107%,98.3%,98.4%,103% and 94.2%
CCCCCCCCCC(=O)OCC(COC(=O)CCCCCCCCC)OC(=O)CCCCCCCCC [Glyceryl tridecanoate],100%,106%,114%,100%,104%,97.2%,98.6%,105% and 101%
COc1cc2/c(=N/c3ccc(Br)cc3F)nc[nH]c2cc1OCC1CCN(C)CC1 [Vandetanib (ZD6474)],41%,83%,97.2%,57.6%,68.6%,77.3%,75.4%,
"CC[C@H]1OC(=O)[C@H](C)[C@@H](O[C@H]2C[C@@](C)(OC)[C@@H](O)[C@H](C)O2)[C@H](C)[C@@H](O[C@@H]2O[C@H](C)C[C@H](N(C)C)[C@H]2O)[C@](C)(OC)C[C@@H](C)C(=O)[C@H](C)[C@@H](O)[C@]1(C)O [Clarithromycin (Biaxin, Klacid)]",107%,99%,102%,99.6%,104%,108%,91.7%,105% and 111%
CNC(=O)c1ccccc1Oc1nc(Nc2cc(OC)c(OC)c(OC)c2)ncc1Br,90.6%,52.5%,55.3%,8.58%,5.16%,11.6%,19%,
COc1cc2nccc(Oc3ccc(NC(=O)C4(C(=O)Nc5ccc(F)cc5)CC4)cc3)c2cc1OC [Cabozantinib malate],23.6%,67.3%,87.3%,6.23%,7.8%,23.3%,27.8%,21% and 29.7%
CC1OC2OC3C(OCC(O)C3O)OC(=O)C34CCC(C)(C)CC3C3=CCC5C6(C)CC(O)C(OC7OC(CO)C(O)C(O)C7OC7OCC(OC(=O)CC(C)(O)CC(=O)OC1C(OC1OCC(O)C(O)C1O)C2O)C(O)C7O)C(C)(CO)C6CCC5(C)C3(C)CC4O (stereo not given) [Tubeimoside II],16.7%,46.2%,70.6%,51.2%,86.1%,28.5%,38.4%,23.1% and 15.2%
NC(=O)c1cccnc1 [Nicotinamide (Vitamin B3)],113%,107%,103%,105%,104%,104%,111%,106% and 112%
COc1cc(/C=C/C(=O)O[C@H]2CC[C@]34C[C@]35CC[C@]3(C)[C@@H]([C@H](C)CCC=C(C)C)CC[C@@]3(C)[C@@H]5CC[C@H]4C2(C)C)ccc1O [Gamma-Oryzanol],97.5%,98.5%,107%,103%,101%,97.7%,107%,96.7% and 93.9%
CCN(C)S(=O)(=O)Nc1ccc(F)c(C(=O)c2c[nH]c3ncc(-c4cnc(C5CC5)nc4)cc23)c1F,59.2%,83.6%,87.5%,79.3%,92.7%,91.5%,84.7%,
C[C@@H](NC(=O)c1ncnc(N)c1Cl)c1ncc(C(=O)Nc2cc(C(F)(F)F)c(Cl)cn2)s1,51.4%,54.7%,58.1%,86.1%,95.3%,66.9%,69.8%,
O=C(/C=C/c1ccc(O)c(O)c1/C=C/c1ccc(O)c(O)c1)O[C@H](Cc1ccc(O)c(O)c1)C(=O)O [Salvianolic acid A],70.5%,86.4%,94.7%,73.7%,62.1%,98.2%,95%,
